PubChem BioAssay (NCI)
This is part of a sample that, as a whole, favours compounds with a hit. Of some 83,000 tested, about 20% had one in any assay.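 The endpoint reported here, percent growth, reads 100 for growth as untreated, 0 for no net growth and -100 for all cells dead.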 Active and inactive are the calls of the source. The calls were made as follows: active = growth percent below 10; inactive = the rest.

Columns and labels:
Experiment in all cases: NCI-60 one-dose screen, 48 h (100 = growth as untreated, 0 = no growth, -100 = all killed)
Details in all cases: 10 µM unless noted
RPMI-8226 leukemia = test system: RPMI-8226 leukemia
OVCAR-8 ovarian = test system: OVCAR-8 ovarian
OVCAR-5 ovarian = test system: OVCAR-5 ovarian
OVCAR-4 ovarian = test system: OVCAR-4 ovarian
SK-OV-3 ovarian = test system: SK-OV-3 ovarian
IGROV1 ovarian = test system: IGROV1 ovarian
OVCAR-3 ovarian = test system: OVCAR-3 ovarian
HS 578T breast = test system: HS 578T breast
NCI/ADR-RES ovarian = test system: NCI/ADR-RES ovarian
T-47D breast = test system: T-47D breast

Measured: growth

CCN(CC)CCOc1ccccc1-n1c(C)ccc1-c1ccccc1
inactive: RPMI-8226 leukemia 63.2% | OVCAR-8 ovarian 97.5% | OVCAR-5 ovarian 101% | OVCAR-4 ovarian 106% | SK-OV-3 ovarian 99.5% | IGROV1 ovarian 71.4% | OVCAR-3 ovarian 78.9% | HS 578T breast 82.5% | NCI/ADR-RES ovarian 85.4% | T-47D breast 91.9%

O=C1/C(=C/c2ccc([N+](=O)[O-])o2)Oc2ccc(Br)cc21
inactive: RPMI-8226 leukemia 84.2% | OVCAR-5 ovarian 105% | SK-OV-3 ovarian 92.1% | HS 578T breast 106% | NCI/ADR-RES ovarian 98.3% | T-47D breast 58%
active: OVCAR-8 ovarian 6.99% | OVCAR-4 ovarian 5.15% | IGROV1 ovarian -17.9% | OVCAR-3 ovarian -43.1%

c1ccc(N2CCN(c3nncc4ccccc34)CC2)nc1
inactive: RPMI-8226 leukemia 107% | OVCAR-8 ovarian 97.8% | OVCAR-5 ovarian 105% | OVCAR-4 ovarian 109% | SK-OV-3 ovarian 104% | IGROV1 ovarian 116% | OVCAR-3 ovarian 99.9% | HS 578T breast 109% | NCI/ADR-RES ovarian 109% | T-47D breast 101%

O=C(Nc1ccc(Cl)cc1)Nc1ccc(Oc2nncc3ccccc23)cc1
inactive: OVCAR-8 ovarian 19.4% | SK-OV-3 ovarian 56.7% | HS 578T breast 37.5% | NCI/ADR-RES ovarian 37.6% | T-47D breast 10.2%
active: RPMI-8226 leukemia -0.0795% | OVCAR-5 ovarian -16% | OVCAR-4 ovarian -20.8% | IGROV1 ovarian 8.16% | OVCAR-3 ovarian -62.8%

COc1ccc(-c2csc(NC(=O)c3cc(OC)c(OC)c(OC)c3)n2)cc1
inactive: RPMI-8226 leukemia 92.7% | OVCAR-8 ovarian 97.2% | OVCAR-5 ovarian 103% | OVCAR-4 ovarian 96.8% | SK-OV-3 ovarian 101% | IGROV1 ovarian 100% | OVCAR-3 ovarian 105% | HS 578T breast 96.4% | NCI/ADR-RES ovarian 115% | T-47D breast 94.8%

Cc1ccc2c(c1)O/C(=C\c1ccc([N+](=O)[O-])o1)C2=O
inactive: OVCAR-5 ovarian 71.6% | SK-OV-3 ovarian 91.1% | HS 578T breast 106% | NCI/ADR-RES ovarian 78.5% | T-47D breast 41.4%
active: RPMI-8226 leukemia -34.4% | OVCAR-8 ovarian -4.7% | OVCAR-4 ovarian 5.62% | IGROV1 ovarian -17.3% | OVCAR-3 ovarian -15%

COc1ccc(C2=NN(C(C)=O)C(c3cc(OC)c(OC)c(OC)c3)C2)cc1 (stereo not given)
inactive: RPMI-8226 leukemia 93.9% | OVCAR-8 ovarian 108% | OVCAR-5 ovarian 111% | OVCAR-4 ovarian 112% | SK-OV-3 ovarian 108% | IGROV1 ovarian 92.8% | OVCAR-3 ovarian 88.6% | HS 578T breast 244% | NCI/ADR-RES ovarian 83% | T-47D breast 92.1%

CCN1C2=C(SC(=S)C1=C1SC(C(=O)OC)=C(C(=O)OC)S1)SC(=Nc1ccc(OC)cc1)C2=O
inactive: SK-OV-3 ovarian 61% | HS 578T breast 26.2% | T-47D breast 12.7%
active: RPMI-8226 leukemia -13.4% | OVCAR-8 ovarian -21.7% | OVCAR-5 ovarian -24.6% | OVCAR-4 ovarian 5.88% | IGROV1 ovarian -58.3% | OVCAR-3 ovarian -61% | NCI/ADR-RES ovarian -12.2%

O=[N+]([O-])c1cnc(Sc2ccncn2)c([N+](=O)[O-])c1
active: T-47D breast -31.7%
inactive: RPMI-8226 leukemia 67.4% | OVCAR-8 ovarian 97.3% | OVCAR-5 ovarian 102% | OVCAR-4 ovarian 97.8% | SK-OV-3 ovarian 97.2% | IGROV1 ovarian 117% | OVCAR-3 ovarian 55.1% | HS 578T breast 97.8% | NCI/ADR-RES ovarian 107%

CC1=CSC2=NCCN12
inactive: RPMI-8226 leukemia 106% | OVCAR-8 ovarian 112% | OVCAR-5 ovarian 107% | OVCAR-4 ovarian 103% | SK-OV-3 ovarian 110% | IGROV1 ovarian 108% | OVCAR-3 ovarian 113% | HS 578T breast 110% | NCI/ADR-RES ovarian 100% | T-47D breast 109%

NNC(=O)NO
inactive: RPMI-8226 leukemia 109% | OVCAR-8 ovarian 102% | OVCAR-5 ovarian 110% | OVCAR-4 ovarian 101% | SK-OV-3 ovarian 94.1% | IGROV1 ovarian 108% | OVCAR-3 ovarian 106% | HS 578T breast 96.6% | NCI/ADR-RES ovarian 109% | T-47D breast 98.9%

O[C@@H]1Cc2ccc3ccccc3c2N[C@H](c2ccoc2)C1
inactive: RPMI-8226 leukemia 103% | OVCAR-8 ovarian 101% | OVCAR-5 ovarian 100% | OVCAR-4 ovarian 99.1% | SK-OV-3 ovarian 102% | IGROV1 ovarian 109% | OVCAR-3 ovarian 115% | HS 578T breast 104% | NCI/ADR-RES ovarian 103% | T-47D breast 93.8%

Cc1nn(-c2ccccc2)c2c1oc(=O)c1cc(Cl)ccc12
inactive: RPMI-8226 leukemia 101% | OVCAR-8 ovarian 101% | OVCAR-5 ovarian 111% | OVCAR-4 ovarian 113% | SK-OV-3 ovarian 106% | IGROV1 ovarian 86.5% | OVCAR-3 ovarian 85.8% | HS 578T breast 175% | NCI/ADR-RES ovarian 108% | T-47D breast 105%

O=C(C(Br)Br)C(Br)C(Br)c1ccccc1 (stereo not given)
active: OVCAR-3 ovarian 1.96%
inactive: RPMI-8226 leukemia 78.1% | OVCAR-8 ovarian 88% | OVCAR-5 ovarian 108% | OVCAR-4 ovarian 43.1% | SK-OV-3 ovarian 116% | IGROV1 ovarian 84.3% | HS 578T breast 104% | NCI/ADR-RES ovarian 94.5% | T-47D breast 49.7%

Cc1ccc2c(c1)C(=O)/C(=C/c1ncc([N+](=O)[O-])n1C)O2
active: RPMI-8226 leukemia -12.4% | OVCAR-8 ovarian -30.8% | OVCAR-5 ovarian 8.96% | SK-OV-3 ovarian 0.948% | IGROV1 ovarian -26.5% | OVCAR-3 ovarian -46.9% | HS 578T breast -10.2% | NCI/ADR-RES ovarian -3.98%
inactive: OVCAR-4 ovarian 21.8% | T-47D breast 90.3%

COc1cc(C2NC(c3ccc(Cl)cc3)C(C)C(=NC(=O)c3cnccn3)C2C)cc(OC)c1OC (stereo not given)
inactive: RPMI-8226 leukemia 79.4% | OVCAR-8 ovarian 103% | OVCAR-5 ovarian 94.5% | OVCAR-4 ovarian 93% | SK-OV-3 ovarian 108% | IGROV1 ovarian 91.6% | OVCAR-3 ovarian 107% | HS 578T breast 109% | NCI/ADR-RES ovarian 101% | T-47D breast 88%

O=C(/C=C/c1ccc(Cl)cc1)c1ccccc1
active: RPMI-8226 leukemia 1.52%
inactive: OVCAR-8 ovarian 97.5% | OVCAR-5 ovarian 99.5% | OVCAR-4 ovarian 107% | SK-OV-3 ovarian 126% | IGROV1 ovarian 101% | OVCAR-3 ovarian 101% | HS 578T breast 126% | NCI/ADR-RES ovarian 107% | T-47D breast 92.4%

COc1ccc2[nH]cc(/C=C3/C(=O)Nc4ccc(F)cc43)c2c1
inactive: RPMI-8226 leukemia 62.4% | OVCAR-8 ovarian 84.1% | OVCAR-5 ovarian 88.5% | OVCAR-4 ovarian 75.6% | SK-OV-3 ovarian 104% | IGROV1 ovarian 98.2% | OVCAR-3 ovarian 108% | HS 578T breast 72.6% | NCI/ADR-RES ovarian 84.9% | T-47D breast 92.2%

OCCOc1c(Cl)cc(Cl)cc1Cl
inactive: RPMI-8226 leukemia 119% | OVCAR-8 ovarian 104% | OVCAR-5 ovarian 92.6% | OVCAR-4 ovarian 98.1% | SK-OV-3 ovarian 106% | IGROV1 ovarian 115% | OVCAR-3 ovarian 118% | HS 578T breast 98.4% | NCI/ADR-RES ovarian 102% | T-47D breast 109%

CO[C@H]1CC(O[C@@H]2/C(C)=C/C[C@@H]3C[C@@H](C[C@]4(CC[C@H](C)[C@@H](C5CCCCC5)O4)O3)OC(=O)[C@@H]3C=C(C)/C(=N/O)[C@H]4OC/C(=C\C=C\[C@@H]2C)[C@]43O)O[C@@H](C)C1O (stereo not given in full)
active: RPMI-8226 leukemia -28.8% | OVCAR-8 ovarian -51.3% | OVCAR-5 ovarian -83% | OVCAR-4 ovarian -88.5% | SK-OV-3 ovarian -98.4% | IGROV1 ovarian -47.4% | OVCAR-3 ovarian -98.3% | HS 578T breast -43.7% | NCI/ADR-RES ovarian -76.3% | T-47D breast -78.1%

Nc1ccc(C2=Nc3cccc4cccc(c34)S2)cc1
inactive: RPMI-8226 leukemia 81.8% | OVCAR-8 ovarian 93.6% | OVCAR-5 ovarian 73.2% | OVCAR-4 ovarian 85.3% | SK-OV-3 ovarian 103% | IGROV1 ovarian 67.5% | OVCAR-3 ovarian 87.9% | HS 578T breast 92.2% | NCI/ADR-RES ovarian 107%
active: T-47D breast 8.57%

Clc1ccc2c(Nc3ccc4oc(NCCN5CCCC5)nc4c3)ccnc2c1
inactive: RPMI-8226 leukemia 77% | OVCAR-8 ovarian 94.3% | OVCAR-5 ovarian 101% | OVCAR-4 ovarian 85.2% | SK-OV-3 ovarian 114% | IGROV1 ovarian 93.7% | OVCAR-3 ovarian 82.7% | HS 578T breast 97.1% | NCI/ADR-RES ovarian 101% | T-47D breast 91.9%

Cc1cc2c(cc1C)Nc1sc(NC(=O)CN3CCN(C)CC3)nc1C(=O)N2
inactive: RPMI-8226 leukemia 105% | OVCAR-8 ovarian 103% | OVCAR-5 ovarian 105% | OVCAR-4 ovarian 108% | SK-OV-3 ovarian 99.6% | IGROV1 ovarian 112% | OVCAR-3 ovarian 112% | HS 578T breast 106% | NCI/ADR-RES ovarian 103% | T-47D breast 94.1%

O=C(Nc1ccc(OCc2nnc(-c3ccccc3)o2)c(F)c1)Nc1ccc(Cl)c(C(F)(F)F)c1
active: RPMI-8226 leukemia -21%
inactive: OVCAR-8 ovarian 24.5% | OVCAR-5 ovarian 64.5% | OVCAR-4 ovarian 26.8% | SK-OV-3 ovarian 52.4% | IGROV1 ovarian 36.3% | OVCAR-3 ovarian 15.4% | HS 578T breast 35.6% | NCI/ADR-RES ovarian 17.8% | T-47D breast 14.9%

O=C(Nc1ccc(Cl)cc1)c1cc2c(cc1O)[nH]c1ccccc12
active: RPMI-8226 leukemia -61.6% | OVCAR-8 ovarian 8.57% | OVCAR-3 ovarian 6.34% | NCI/ADR-RES ovarian 0.0543% | T-47D breast -1.88%
inactive: OVCAR-5 ovarian 59.8% | OVCAR-4 ovarian 30.6% | SK-OV-3 ovarian 24.4% | IGROV1 ovarian 163% | HS 578T breast 52%

C[n+]1ccc(C#N)c2ccccc21
inactive: RPMI-8226 leukemia 94.6% | OVCAR-8 ovarian 111% | OVCAR-5 ovarian 103% | OVCAR-4 ovarian 64.7% | SK-OV-3 ovarian 98.2% | IGROV1 ovarian 70.5% | HS 578T breast 108% | NCI/ADR-RES ovarian 101% | T-47D breast 88.8%
active: OVCAR-3 ovarian 4.02%

CCN(CC)CCCCNc1c2ccccc2[n+](C)c2c1[nH]c1ccccc12
active: RPMI-8226 leukemia -42.6% | OVCAR-8 ovarian -11.9% | OVCAR-5 ovarian -5.18% | OVCAR-4 ovarian -2.34% | SK-OV-3 ovarian -11.5% | IGROV1 ovarian -34.2% | OVCAR-3 ovarian -13.6% | HS 578T breast -48.1% | T-47D breast -11.7%
inactive: NCI/ADR-RES ovarian 86.5%
